Data on 17 molecules can be found in PubChem BioAssay (NCI).

Common to all, as to test: NCI-60 one-dose screen, 48 h (100 = growth as untreated, 0 = no growth, -100 = all killed)
Common to all, as to settings: 10 µM unless noted

Experiment [1] has as its system BT-549 breast.
The subject of experiment [2] is MDA-MB-435 melanoma.
Experiment [3] has as its system SW-620 colon.
The subject of experiment [4] is MCF7 breast.
In experiment [5] the test system is HCC-2998 colon.
Experiment [6] has as its system KM12 colon.
The subject of experiment [7] is HCT-116 colon.

The panel holds about 83,000 compounds, 20% with a hit somewhere; the sample as a whole holds those more often.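 Method: cells in 96-well plates; compound added at one concentration; 48 h incubation; percent growth measured; values under 10 scored active.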 A number with no mark means an inactive call. Calls of active or inactive are those of the source.

Turning to `COc1cc2c(cc1OC)-c1ccc3cc4c(cc3c1N(CCCN1CCCCC1)C2)OCO4`, the growth in experiment [1] is 40.7%; in experiment [2], 69.6%; in experiment [3] it was 38%; in experiment [4], 46.3%; in experiment [5], 80.9%; in experiment [6], 48.5%.

In the case of `Clc1ccc2c(NCCCN3CCN(c4nc(-n5ccnc5)nc5ccccc45)CC3)ccnc2c1`, the growth in experiment [1] was 67.6%; in experiment [2], 71.2%; in experiment [3] it was -52.9% (active); in experiment [4], -29.3% (active); in experiment [7], 72.8%; in experiment [5], 95.7%. Moreover, the growth in experiment [6] was 87.8%.

In the case of `CCCCN(CCCC)CCCn1c(=O)c2sc3ncccc3c2n2nnc(-c3ccccc3)c12`, the growth in experiment [1] was 124%; in experiment [2] it was -84.2% (active); in experiment [3], 100%; in experiment [4] it was 93.2%; in experiment [5], 118%; in experiment [6] it was 107%.

For `CCCn1nc(-c2ccccc2)c2c(-c3ccccc3)onc2c1=O`, the growth in experiment [1] is 71.5%; in experiment [2] it was 8.42% (active); in experiment [3], 43.5%; in experiment [4], 40.9%; in experiment [5] it was 85.3%; in experiment [6] it was 60%.

On to `O=C1NN(C(=O)c2ccc(O)cc2)C(c2ccccc2)=N/C1=C\c1cn(-c2ccccc2)nc1-c1ccccc1`, for which the growth in experiment [1] is 94.7%; in experiment [2] it was 105%; in experiment [3] it was 110%; in experiment [4], 96%; in experiment [7] it was 95.7%; in experiment [5], 104%. The growth in experiment [6] is 98.1%.

Take `CCN(CC)CCOC(=O)Nc1ccccc1Cl`: the growth is 81.3% in experiment [1]; 108% in experiment [2]; 101% in experiment [3]; 101% in experiment [4]; 72.7% in experiment [7]; 101% in experiment [5]. Moreover, the growth in experiment [6] was 103%.

Consider `O=C1N/C(=N/O)S/C1=C/c1cn(-c2ccccc2)nc1-c1ccccc1`, for which the growth in experiment [1] was 92.3%; in experiment [2], 106%; in experiment [3] it was 107%; in experiment [4], 82.2%; in experiment [7], 82.4%; in experiment [5], 126%. In addition, the growth in experiment [6] is 86.4%.

Regarding `Cc1nn(-c2ccccc2)c2c1C(c1ccc([N+](=O)[O-])cc1)C(C#N)=C(N)O2` (stereo not drawn), the growth in experiment [1] was 123%; in experiment [2], 121%; in experiment [3], 119%; in experiment [4], 96.7%; in experiment [7], 95.8%; in experiment [5] it was 105%. Further, the growth in experiment [6] was 109%.

Turning to `O=S(=O)(Nc1ccsc1-c1nc(-c2ccccc2)no1)c1cc(Cl)cc(Cl)c1`, the growth is 99.5% in experiment [1]; 88.9% in experiment [2]; 95.8% in experiment [3]; 92.4% in experiment [4]; 104% in experiment [5]; 93.2% in experiment [6].

As for `COc1ccc(NC(=O)c2cccc(-c3cc(=O)c4c(O)c(OC)c(OC)cc4o3)c2)cc1`, the growth is 31% in experiment [1]; 105% in experiment [2]; 102% in experiment [3]; 93.3% in experiment [4]; 70.5% in experiment [7]; 101% in experiment [5]. The growth in experiment [6] is 103%.

With `CN1CCN(C(=O)[C@@]2(C)CC[C@]3(C)CC[C@]4(C)C(=CC[C@@H]5[C@@]6(C)C/C(=C/c7ccncc7)C(=O)C(C)(C)[C@@H]6CC[C@]54C)[C@@H]3C2)CC1`, the growth in experiment [1] is 55.6%; in experiment [2], 44.6%; in experiment [3] it was 31.6%; in experiment [4], 23.3%; in experiment [7], 12%; in experiment [5], 58.1%. Further, the growth in experiment [6] was 36.6%.

As for `Cc1c2c(cn1Cc1ccccc1)CCc1cn(C)nc1-2`, the growth was 74.4% in experiment [1]; 104% in experiment [2]; 109% in experiment [3]; 85.2% in experiment [4]; 97.6% in experiment [5]; 99.9% in experiment [6].

For the molecule `Cc1cc(N2CCCCC2)nc(N(CCNc2ccnc3cc(Cl)ccc23)Cc2ccccn2)n1`, the growth in experiment [1] is 64.3%; in experiment [2] it was 68.1%; in experiment [3], 45.7%; in experiment [4], 26.2%; in experiment [7] it was 16.2%; in experiment [5] it was 84.6%. In addition, the growth in experiment [6] was 55.2%.

Regarding `C=C(C)[C@@H]1CC[C@]2(CO)CC[C@]3(C)[C@H](CC[C@@H]4[C@@]5(C)C=C(C#N)C(=O)C(C)(C)[C@@H]5CC[C@]43C)[C@@H]12`, the growth in experiment [1] was 29.3%; in experiment [2] it was 17.8%; in experiment [3] it was 5.54% (active); in experiment [4] it was 1.77% (active); in experiment [7], 10.5%; in experiment [5], 8.97% (active). Also, the growth in experiment [6] was 6.43% (active).

For the molecule `Cc1ccc(S(=O)(=O)Nc2sccc2-c2nc(-c3ccccc3)no2)cc1`, the growth in experiment [1] is 92.5%; in experiment [4], 93.1%; in experiment [5], 97.8%; in experiment [6] it was 90.1%.

Turning to `C=C1c2c(C)nn(-c3ccc(N)cc3)c2N(C)C23CC1C1(C)c4c(C)nn(-c5ccc(N)cc5)c4N(C)C(C)(CC12)C3` (stereo not drawn), the growth in experiment [1] is 72.7%; in experiment [3], 77.1%; in experiment [4] it was 24.8%; in experiment [5], 85.8%; in experiment [6], 68.3%.

For the molecule `CCCCC1COc2cccc3c(SCC(=O)N(C)c4cccc(Cl)c4)cc[n+]1c23` (stereo not drawn), the growth was 107% in experiment [1]; 120% in experiment [2]; 94.3% in experiment [4]; 104% in experiment [7]; 104% in experiment [5]; 103% in experiment [6].
